# Screening results from PubChem BioAssay.
# The sample as a whole holds a higher share of hits than the screen did.
# Shiga toxin inh = Shiga toxin inhibition; Vero cells, Shiga toxin protein synthesis inhibition reporter; inhibition, % at 38.7 µM; actives 9.2% (n = 290,000); AID 2315; in the data active = inhibition mostly above about 28%, no sharp cut-off; inactive = mostly below about 43%; also: 0% is about no effect
# TbPYK inhibitor = blocks Trypanosoma brucei pyruvate kinase | Potency, µM (doses to about 76.8 µM), for the others: at the top dose activity, negative = inhibition, usual class: inhibitors | actives 0.12% (n = 410,000) | TbPYK enzyme, Kinase-Glo Plus ATP luminescence, 45 min | Q57TT1; also: potency is read from the fitted curve at half-maximal effect; % is scaled to controls: 0 for no effect and ±100 for the full control effect; nearly all actives have a fitted effect of over 50% in size
#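 Activity of T. brucei pyruvate kinase was followed by Kinase-Glo Plus luminescence after the enzyme reacted 45 min at room temperature with 130 uM ADP (final) and substrate. Test compounds were added before ADP at multiple concentrations.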
# LmPK inhibitor = inhibitors of Leishmania mexicana pyruvate kinase | purified LmPK, Kinase-Glo ATP luminescence, 1 h | Q27686 | Potency, µM (series often up to 57.5 µM), without a hit: top-dose activity change, negative = inhibition, actives largely listed as inhibitors | actives 0.37% (n = 290,000); also: potency is read from the fitted curve at half-maximal effect; % is scaled to controls: 0 for no effect and ±100 for the full control effect
#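 Purified LmPK (0.1 nM) with 0.5 mM PEP and 0.1 mM ADP in imidazole buffer pH 7.2 with MgCl2/KCl, 1 h at room temperature. ATP formed was read by luciferase luminescence and normalized to no-enzyme and uninhibited controls.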
# RE007 growth inh = less growth of the S. pombe RE007 Vpr strain. actives 0.21% (n = 360,000). Potency, µM (series often up to 92.2 µM), inactives show top-dose activity change, negative = less growth, actives largely listed as inhibitors. S. pombe RE007 Vpr strain, BacTiter-Glo ATP luminescence, 24 h; active = well fitted falling curve with a large enough effect; inconclusive = small, poorly fitted or top-dose-only effect; inactive = no such curve, though single readings can be large or run the other way; also: potency is read from the fitted curve at half-maximal effect; % is scaled to controls: 0 for no effect and ±100 for the full control effect; nearly all actives have a fitted effect of over 50% in size
#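 Fission yeast strain RE007, carrying one chromosomally integrated HIV-1 vpr copy, was seeded at OD 0.01 in PMG+AL medium with 23 nL pinned compound. After 24 h at 30 °C and 99% humidity, viability was read by BacTiter-Glo luminescence.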
# Cycloheximide cs = counter-screen hit for Shiga toxin inhibitors, cycloheximide. AID 2314. cell reporter, cycloheximide protein synthesis inhibition counterscreen. actives 12% (n = 300,000). max response, %; in the data active = max response mostly above about 13%, no sharp cut-off; inactive = mostly below about 14%; also: read at 38.3 µM for the half of the compounds with a filed dose; 0% is about no effect
# FBPA Giardia inh = inhibitors of Giardia lamblia fructose-1,6-bisphosphate aldolase; A8B2U2; purified Giardia FBPA; Potency, µM (top dose mostly 59.6 µM), inactives show at the highest dose activity, negative = inhibition, actives largely listed as inhibitors; actives 0.71% (n = 290,000); also: potency is read from the fitted curve at half-maximal effect; % is scaled to controls: 0 for no effect and ±100 for the full control effect; nearly all actives have a fitted effect of over 55% in size
# Target sequence (A8B2U2 whole entry, looked up): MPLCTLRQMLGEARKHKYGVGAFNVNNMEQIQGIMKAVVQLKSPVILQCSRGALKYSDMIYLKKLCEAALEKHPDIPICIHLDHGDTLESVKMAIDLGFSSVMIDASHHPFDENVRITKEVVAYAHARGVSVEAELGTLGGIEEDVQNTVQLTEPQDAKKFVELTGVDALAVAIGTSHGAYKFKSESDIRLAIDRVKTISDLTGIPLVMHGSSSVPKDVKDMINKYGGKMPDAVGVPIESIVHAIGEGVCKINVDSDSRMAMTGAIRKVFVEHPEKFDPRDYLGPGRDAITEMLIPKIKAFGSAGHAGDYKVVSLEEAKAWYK
#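 Giardia FBPA (40 nM reagent) was preincubated 10 min at RT with compound (up to 57.5 uM final), then substrate plus GAPDH/TPI/NAD/arsenate coupling system with diaphorase/resazurin was added; resorufin fluorescence (525/598 nm) was read after 20 min.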
# * marks the source's active call; other numbers are inactive results; u = inconclusive; x = no result given; + = active, no number; [ ] = remark or other dose. Unless noted, calls follow the shape of the dose curve; as a rule, active = well fitted curve in the direction sought with a large enough effect; inconclusive = small, poorly fitted or top-dose-only effect, or another doubt; inactive = no such curve, though single readings can be large; an effect the other way counts as inactive or inconclusive.
SMILES,Shiga toxin inh,TbPYK inhibitor,LmPK inhibitor,RE007 growth inh,Cycloheximide cs,FBPA Giardia inh
Cc1ccc(/C=C2/NC(=O)[C@H](C)NC2=O)cc1,26,0%,-3%,1%,15*,3%
Cc1ccc(CNc2cccnc2)cc1,38*,-1%,1%,-12%,43*,6%
COc1ccc(NC(=O)c2ccccn2)cc1OC,90*,-3%,-23%,-7%,61*,u
Cc1ccccc1N=CC=C1OC(C)(C)C(C)(C)O1,-9,-1%,1%,-17%,-1,5%
Cc1nnc(-c2ccc(N3CCOCC3)c([N+](=O)[O-])c2)o1,x,0%,x,0%,x,x
COc1cc(NC(=O)c2ccc(Cl)cc2Cl)ccc1NC(=O)c1cccs1,13,4%,8%,24%,-2,0%
O=C(Nc1cccc(Cl)c1)N1CCN(c2ncccn2)CC1,16,0%,-10%,9%,14*,-1%
CCOC(=O)C(=O)N(Nc1ccc(C)cc1)c1ccc(C)cc1,72*,3%,-4%,-7%,16*,-9%
Cc1cccc(S(=O)(=O)NC(=O)C2(C)CCN2C(=O)c2cccc(F)c2)c1 (stereo unspecified),x,1%,x,-11%,x,x
O=C1N=C(N2CCCCC2)SC1=C1CCCC1,45*,-2%,3%,-8%,26*,-5%
CC1CCCN(c2ccc(C(=O)NCc3ccco3)cc2[N+](=O)[O-])C1 (stereo unspecified),60*,-5%,-4%,21%,7,0%
COc1cccc(OCc2cc(C(=O)N(C)Cc3nc4ccccc4[nH]3)no2)c1,125*,0%,4%,9%,38*,x
CN(C)S(=O)(=O)N1CCC(Oc2ccc(C(=O)NCC(C)(C)CO)cc2)CC1,6,1%,-1%,7%,11,1%
Cc1cc(C)c(S(=O)(=O)NCC2CCC(C(=O)NCCCN3CCC(C)CC3)CC2)c(C)c1 (stereo unspecified),-8,-9%,1%,6%,-1,-5%
CC1(C)CC(=O)C=C(NNC(=O)c2ccccc2)C1,+,6%,-1%,-13%,24*,-2%
COc1ccc2c(=O)c(C(=O)NCCc3ccccc3)c[nH]c2c1,18*,-14%,0%,9%,25*,2%
COc1ccccc1C(=O)NC(=O)COC(=O)CN1C(=O)NC(C)(C)C1=O,x,2%,x,-11%,x,x
COc1ccc(-c2nc3nc(C)cc(C)n3n2)cc1,37*,-2%,u,23%,17*,0%
COc1cccc(Nc2ncnc3nc[nH]c23)c1,50*,-10%,-25%,1%,16*,-20%
CC(NC(=O)c1ccco1)c1nc(-c2ccc(C(C)(C)C)cc2)no1 (stereo unspecified),49*,-1%,-1%,-8%,15,-10%
Cc1cc(C(=O)Nc2sc(C)c(C)c2C#N)no1,59*,-1%,-1%,-17%,41*,-10%
CCC(C(=O)Nc1cc(C(F)(F)F)ccc1Cl)n1nc(C)c2sc3ccccc3c2c1=O (stereo unspecified),x,0%,x,x,x,x
C=CCOC(=O)/C(=C\C=C\c1ccccc1)NC(=O)c1ccccc1,22,2%,1%,11%,18*,-3%
Cc1cccc(C)c1C(O)c1ncc(-c2ccc(F)cc2)[nH]1 (stereo unspecified),x,-1%,x,-16%,x,x
Cc1ccsc1C(=O)Nc1ccc(O)c(-c2nc3ccccc3s2)c1,45,-1%,-1%,-2%,18*,0%
SMILES,Shiga toxin inh,TbPYK inhibitor,LmPK inhibitor,RE007 growth inh,Cycloheximide cs,FBPA Giardia inh
O=C(c1cc(COc2ccc(F)cc2F)on1)N1C[C@H]2CC[C@H]1C2,101*,3%,-9%,11%,52*,x
CCN(c1ccc(NC(=O)c2ccc(Cl)nc2)cc1)C(C)C,38*,5%,-5%,-5%,24*,-9%
Nc1c(C(=O)Nc2ccc3c(c2)OCCO3)nnn1Cc1ccc(F)cc1,x,-4%,x,-27%,x,x
Cc1noc(C)c1C(=O)N1CCC2(CCCN(C(c3ccccc3)c3ccccc3)C2)CC1,x,16%,x,x,x,4%
CC(=O)NCCc1nc2cc(NC(=O)c3ccc(Cl)cc3)ccc2n1C,64*,0%,1%,1%,24*,1%
O=C(Nc1ccc(C(=O)N2CCOCC2)cc1)Nc1cccc(Cl)c1,65*,2%,-18%,-16%,44*,-2%
Cn1cccc1-c1nc2ccc(NC(=O)c3ccc([N+](=O)[O-])cc3)cc2[nH]1,-17,6%,-1%,12%,-2,0%
CCOc1ccc(-c2cc(CCCC(=O)NCCC(C)C)no2)cc1,134*,1%,-3%[11.5 µM],-4%,25*,10%
Cc1ccc(C)c(N(C)S(=O)(=O)c2ccc3c(c2)oc(=O)n3C)c1,-3,2%,-3%,11%,-4,-3%
COc1ccc(NC(=O)c2ccc(-c3nc(CSc4ccc(C)cc4)c(C)o3)cc2)cc1Cl,x,1%,x,x,x,x
Cc1ccsc1/C=N/n1c(-c2ccccc2)n[nH]c1=S,-9,-23%,-11%,7%,1,1%
O=C1CC(N2CCCCCC2)C(=O)N1c1ccc2c(c1)OCO2 (stereo unspecified),4,-16%,-13%,6.3µM*,10,5%
COc1ccc(C(=O)CCC(=O)Nc2cccnc2)cc1OC,11,0%,-2%,5%,-2,-5%
Oc1ccccc1C1CC(c2cccs2)=NC(c2cccc(Br)c2)N1 (stereo unspecified),71*,-7%,-1%,u,42*,-13%
CCCC/C=C1\CCc2c([nH]c3ccccc23)C1=O,57*,0%,0%,5%,32*,-4%
O=C(COC(=O)CCC1CCCC1)Nc1ccc(F)cc1,x,4%,x,15%,x,x
O=C(CSc1nnc(SCc2cccc3ccccc23)s1)Nc1ccc(C(=O)O)cc1,-10,-16%,1%,-7%,-7,13%
Cc1cccc(C(=O)NNC(=O)c2ccc(F)cc2)c1,16,4%,-1%,-14%,14*,2%
CCc1c(C)sc(NC(=O)CN2CCN(C(=O)c3ccco3)CC2)c1C(=O)OC,37,-1%,-2%,8%,16*,x
C=CCn1c(COc2ccccc2OC)nc2ccccc21,4,-8%,-10%,-19%,8.4*,2%
CCc1ccc2oc(-c3cc(NC(=O)C(C)C)cc(C)c3O)nc2c1,x,0%,x,x,x,x
CCC(=O)C1=C(c2cccc([N+](=O)[O-])c2)N(C(=O)CC)n2c(nnc2C2CCCCC2)S1,x,-8%,x,x,x,x
COn1c(=O)c(-c2ccc(F)cc2)[n+]([O-])c2ccccc21,3,1%,3%,-9%,-2,-10%
CN(C)C(CNc1ncnc2sccc12)c1ccccc1 (stereo unspecified),3,-8%,2%,5%,-1,3%
CC1O[C@@H](O[C@H]2C(Oc3cc(O)c4c(c3)OC(c3ccc(O)cc3)CC4=O)OC(CO)C(O)C2O)C(O)C(O)C1O (stereo partly specified),x,x,x,x,x,-1%
OC1=C(O)c2nc3cc(F)ccc3nc21,26,-1%,-12%,15%,-2,u
